About 83,000 compounds went through this panel and 20% of them were active in at least one assay; those are over-represented in the sample as a whole.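 96-well plates, one dose, 48 hours. Percent growth reported; active if below 10.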 Values without a mark were called inactive. Calls of active or inactive are those of the source.
Tests used:
Experiment in all cases: NCI-60 one-dose screen, 48 h (100 = growth as untreated, 0 = no growth, -100 = all killed)
Settings in all cases: 10 µM unless noted
SR leukemia = test system: SR leukemia
RPMI-8226 leukemia = test system: RPMI-8226 leukemia
OVCAR-8 ovarian = test system: OVCAR-8 ovarian
OVCAR-5 ovarian = test system: OVCAR-5 ovarian
OVCAR-4 ovarian = test system: OVCAR-4 ovarian
SK-OV-3 ovarian = test system: SK-OV-3 ovarian
IGROV1 ovarian = test system: IGROV1 ovarian
OVCAR-3 ovarian = test system: OVCAR-3 ovarian
HS 578T breast = test system: HS 578T breast
NCI/ADR-RES ovarian = test system: NCI/ADR-RES ovarian
T-47D breast = test system: T-47D breast
BT-549 breast = test system: BT-549 breast
MDA-MB-435 melanoma = test system: MDA-MB-435 melanoma
SW-620 colon = test system: SW-620 colon
MCF7 breast = test system: MCF7 breast
HCT-116 colon = test system: HCT-116 colon
HCC-2998 colon = test system: HCC-2998 colon
KM12 colon = test system: KM12 colon

Row | Compound | growth (SR leukemia) | growth (RPMI-8226 leukemia) | growth (OVCAR-8 ovarian) | growth (OVCAR-5 ovarian) [%] | growth (OVCAR-4 ovarian) | growth (SK-OV-3 ovarian) | growth (IGROV1 ovarian) | growth (OVCAR-3 ovarian) | growth (HS 578T breast) | growth (NCI/ADR-RES ovarian) [%] | growth (T-47D breast) | growth (BT-549 breast) | growth (MDA-MB-435 melanoma) | growth (SW-620 colon) | growth (MCF7 breast) | growth (HCT-116 colon) | growth (HCC-2998 colon) [%] | growth (KM12 colon)
1 | COc1nc(OC)nc(-c2cc(C(=O)c3ccc(Br)cc3)n3cc(C)cc(C)c23)n1 | 87% | 76.4% | 54.7% | 102 | 37.6% | 53.9% | 62.4% | 34.5% | 24.1% | 58.7 | 37.9% | 42.7% | 94.9% | 89.7% | 70.5% | 36.5% | 86.2 | 94.2%
2 | O=C(CCCC(=O)Nc1ccc(Cn2nnc3cc(Cl)c(Cl)cc32)cc1)Nc1ccc(CN2N=NC3C=C(Cl)C(Cl)=CC32)cc1 (configuration not stated) | 79.2% | 64.4% | 76.3% | 95.8 | 65.6% | 86.3% | 81.1% | 87.7% | 91.5% | 83.1 | 49% | 71.5% | 87.8% | 85.8% | 66.6% | 75.1% | 90.2 | 79.9%
3 | Cn1c2c(cc(S(=O)(=O)c3ccccc3)c1=O)CCc1c-2cnn1-c1ccc(Cl)cc1 | 52% | 49.3% | -48.4% (active) | 26.2 | -9.94% (active) | 1.98% (active) | 50.6% | 56.4% | -10.1% (active) | 39.3 | -24.2% (active) | -13.8% (active) | 16.2% | 56.7% | -27.7% (active) | 53% | 74.3 | 92.2%
4 | CCC(CCCN1C(=O)c2ccccc2C1=O)Nc1cc(OC)cc2cccnc12 (configuration not stated) | 73.5% | 102% | 96.1% | 89.6 | 39.9% | 107% | -7.61% (active) | 106% | 84.5% | 99.5 | 66.3% | 92.9% | 105% | 95% | 20.8% | 105% | 147 | 110%
5 | CCCCCCCCCCCCc1ccc([N+](CC)(CC)CC)cc1 | 32.4% | 6.37% (active) | 31.7% | 92.3 | 21.6% | 73.2% | 48.1% | 23.2% | 65.4% | 103 | 18.6% | 30.2% | 13.9% | 58.8% | 27.9% | 41.8% | 36.7 | 25.6%
6 | NC(=O)CC(NC(=O)COc1ccc(Cl)cc1Cl)C(=O)O (configuration not stated) | 115% | 117% | 105% | 105 | 112% | 110% | 109% | 106% | 107% | 112 | 109% | 108% | 107% | 105% | 102% | 101% | 109 | 104%
7 | CCOc1ccc(N(C)c2ccc(/C=C/C3=[N+](C)c4ccccc4C3(C)C)cc2)cc1 | -26.7% (active) | -20.3% (active) | -15.8% (active) | 40.1 | 37.1% | 16.9% | 1.79% (active) | -72.9% (active) | 41.7% | 72.9 | 23.2% | 3.12% (active) | -51% (active) | -40.4% (active) | 10.1% | -45.6% (active) | 11.4 | -93% (active)
8 | c1ccc(-c2cn3ccnc3c(-c3ccc4ncn(C5CCCCC5)c4c3)n2)cc1 | 40.2% | 14.3% | 36.1% | 92.1 | 65.5% | 92.5% | 88% | 58.2% | 76.2% | 49.5 | -11.1% (active) | 42.9% | 71.3% | 90.9% | 62% | 40.5% | 103 | 51%
9 | CC1=C(C)C[C@]2(C(=O)O[C@H]3CCCC[C@@H]32)[S@](=O)C1 | 92.3% | 111% | 105% | 114 | 106% | 110% | 113% | 107% | 107% | 104 | 105% | 91.6% | 103% | 110% | 95% | 108% | 95 | 101%

Reference: PubChem BioAssay (NCI)
